Measurements reported in PubChem BioAssay AID1347383 (Zoeller Lab, School of Medicine, Boston University, 2020).
The source made the active and inactive calls.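 How the source made its calls: active means cell survival after UV exposure 2 SD above solvent-only control wells at 10 µM, confirmed on one or two repeats; inactive means the rest.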

Test: cell survival after pyrene fatty acid photosensitization – ZR-82 cells, Analyticon library, screen 2, phospholipid biosynthesis inhibitor project, primary screen (AID 1347383);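 further: survival reflects blocked phospholipid synthesis cutting uptake of the phototoxic fatty acid; compound and fatty acid exposure 3 h then viability read next day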
Conditions: ZR-82 CHO cells, pyrene-fatty acid UV killing, CellTiter Blue; at 10 µM; peroxisome-deficient CHO-K1 variant; with DGAT-1, DGAT-2 and ACAT inhibitors

With `O=C1OCC(c2ccccc2)=C1Cc1ccccc1` the outcome was “inactive”.
For `CC(C)c1ccc2c(c1)CCC1[C@](C)(C(=O)O)CCC[C@]21C` (stereo not given in full), the outcome was “inactive”.
In the case of `COc1cc(C2OC(c3ccc(O)c(OC)c3)C(C)C2C)ccc1O` (stereo not given), the outcome is reported as “active”.
For `OC[C@H]1O[C@@H](Oc2ccccc2)[C@H](O)[C@@H](O)[C@@H]1O`, the outcome was “inactive”.
With `C=C1CCC2[C@@](C)(CO)CCC[C@]2(C)[C@H]1CC/C(C)=C/CO` (stereo not given in full) the outcome was “inactive”.
With `CC(=O)NC(Cc1c[nH]c2ccccc12)C(=O)O` (stereo not given) the outcome was “inactive”.
With `C/C=C(/C)C(=O)O[C@@H]1C[C@@H](OC(=O)CC(C)C)C2(C)C3C(=O)C=C(C)C2C3C1(C)C` (stereo not given in full) the outcome was “inactive”.
For `COc1ccc(C(O)C(C)OC2OC(CO)C(O)C(O)C2O)cc1` (stereo not given), the outcome was “inactive”.
In the case of `COc1cc(/C=C/c2cc(O)cc(O)c2)ccc1O`, the outcome is reported as “inactive”.
With `CC1=C[C@H]2[C@@H](CC1=O)[C@H](C)C[C@H](O)[C@H]2C(C)C` the outcome was “inactive”.
For `CCCCCCCCCCC1CC2=C(OC(CCCCCCC)CC2=O)C(=O)O1` (stereo not given), the outcome was “inactive”.
For `O=C(NC(CO)Cc1ccccc1)c1ccccc1` (stereo not given), the outcome was “inactive”.
With `COc1cc(O)cc2c1C(=O)CC(c1ccc(O)cc1)O2` (stereo not given) the outcome was “inactive”.
For `C=C1C[C@]23C[C@H]4C5[C@]6(C)CC(=O)C[C@]57C(C2C(O)[C@H]1C(O)C37)N4C6` (stereo not given in full), the outcome was “inactive”.
With `CC1CCC2C(C(=O)O)=CC3C(O)C(C)(C)CC123` (stereo not given) the outcome was “inactive”.
With `COc1cc(/C=C/CO)ccc1OC/C=C(\C)CCC=C(C)C` the outcome was “inactive”.
In the case of `OC1C(c2ccccc2)CCC(c2ccccc2)C1O` (stereo not given), the outcome is reported as “inactive”.
In the case of `OC1c2ccccc2-c2c3c(cc4c2C1NCC4)OCO3` (stereo not given), the outcome is reported as “inactive”.
With `CC1=C(CCCCC(=O)O)COC1=O` the outcome was “inactive”.
In the case of `O=C1CC(c2ccc(O)cc2)Oc2cc(O)cc(O)c21` (stereo not given), the outcome is reported as “inactive”.
For `O=c1[nH]c2ccccc2c(-c2cccc(O)c2)c1O`, the outcome was “inactive”.
In the case of `CC[C@H](C)C(=O)O[C@H]1CCC=C2C=C[C@H](C)[C@H](CC[C@H]3C[C@@H](O)CC(=O)O3)[C@H]21`, the outcome is reported as “inactive”.
In the case of `C/C=C/C=C/[C@H]1Cc2cc(O)cc(O)c2O1`, the outcome is reported as “inactive”.
In the case of `CC(=O)O[C@@H]1CC[C@@]2(C)C(CC[C@]3(C)C2C(=O)C=C2[C@@H]4[C@@H](C)[C@H](C)CC[C@]4(C)CC[C@]23C)[C@@]1(C)C(=O)O` (stereo not given in full), the outcome is reported as “inactive”.
With `CCCCCCc1cc(O)c(C)c(OC(C)=O)c1O` the outcome was “inactive”.
With `O=C(CCc1ccc(O)cc1)c1c(O)cc(O)cc1O` the outcome was “inactive”.
In the case of `C=CC(C)(C)c1cc2cc(CC(O)C(C)(C)O)c(OC)cc2oc1=O` (stereo not given), the outcome is reported as “inactive”.
In the case of `COc1cc(O[C@@H]2O[C@H](CO)[C@@H](O)[C@H](O)[C@H]2O)cc2occ(-c3ccc(O)cc3)c(=O)c12`, the outcome is reported as “inactive”.
With `COc1ccc2c(c1OC)C(=O)N1CCc3cc4c(cc3C(=O)C21O)OCO4` (stereo not given) the outcome was “inactive”.
With `O=C1CCC(=O)NCCCCCN(O)C(=O)CCC(=O)NCCCCCN(O)C(=O)CCC(=O)NCCCCCN1` the outcome was “inactive”.
In the case of `CC(C)Cc1cnc(CCC(N)=O)c(=O)[nH]1`, the outcome is reported as “inactive”.
In the case of `CC/C=C/CC1=C(CCCCCCCC(=O)O)CCC1=O`, the outcome is reported as “inactive”.
With `COc1cc(O)cc2occ(-c3ccc(O)cc3O)c(=O)c12` the outcome was “inactive”.
For `COc1ccc(-c2coc3cc(O)ccc3c2=O)cc1`, the outcome was “inactive”.
In the case of `CC1=CC(=O)C2C(C)(C)CC(O)CC2(C)C1CO` (stereo not given), the outcome is reported as “inactive”.
In the case of `OC1CC(c2ccccc2)C(O)C(O)C1c1ccccc1` (stereo not given), the outcome is reported as “inactive”.
With `CC[C@H](C)C(=O)O[C@H]1C[C@@H](C)C=C2C=C[C@H](C)[C@H](CC[C@@H]3C[C@@H](O)CC(=O)O3)[C@H]21` the outcome was “inactive”.
In the case of `COC(=O)/C=C(\C)CCC1(C)C(C)CCC2(C)C(C)=CC(=O)CC21` (stereo not given), the outcome is reported as “inactive”.
With `CC(C)C(=O)C1(C(C)CC(=O)O)CCC(C)C(=O)C1` (stereo not given) the outcome was “inactive”.
For `CC(=O)OC(C)C(C)(O)C(=O)O[C@@H]1CC[C@]2(C)CC(=O)C(=C(C)C)C[C@H]2[C@]1(C)OC(C)=O` (stereo not given in full), the outcome was “inactive”.
